# Bioassay records deposited in PubChem BioAssay by National Center for Advancing Translational Sciences (NCATS).
# G9a inh – qHTS Assay for Inhibitors of Histone Lysine Methyltransferase G9a | G9a H3K9 monomethylation, AlphaScreen, 2 h | Potency, µM (highest dose often 102 µM), without a hit: top-dose activity, negative = inhibition, hits mostly inhibitors | 350,000 tested, 8.8% active | AID 504332, 2011; note: % is set by controls: 0 for no effect and ±100 for the full control effect; nearly all actives have a fitted effect of over 75% in size
#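 AlphaScreen detection with an anti-monomethyl H3K9 antibody quantified product after a 2 h room-temperature reaction containing 500 nM biotinylated H3K9 peptide, 20 µM SAM and 20 nM enzyme, which had been preincubated 15 min with compound.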
# Sfp PPTase inh – qHTS Assay for Inhibitors of Bacillus subtilis Sfp phosphopantetheinyl transferase (PPTase). Biochemical Sfp PPTase activity, qHTS. Potency, µM, without a hit: largest response in the series, negative = inhibition, most hits filed as inhibitors. 310,000 tested, 3.5% active. 4'-phosphopantetheinyl transferase ffp (Bacillus subtilis), Q9F4F7. AID 1490, 2009;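 note: the enzyme is Sfp with the accession as filed and its product quenches rhodamine fluorescence; 0% = enzyme reaction without inhibitor and -100% = no enzyme wells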
#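 Fluorescence-quenching assay with 15 nM Sfp, 5 uM rhodamine-CoA and 12.5 uM BHQ-2-labelled ybbR peptide in pH 7.6 Hepes/MgCl2 buffer. Enzyme was pre-incubated with compound for 15 min at room temperature. Rate was taken from the 30-min fluorescence change (525/598 nm).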
# JMJD2A Tudor – qHTS Assay for Inhibitors of JMJD2A-Tudor Domain; 390,000 tested, 4.4% active; Potency, µM (top dose mostly 114 µM), for the others: at the top dose activity change, negative = inhibition, hits mostly inhibitors; AID 504339, 2011; AlphaScreen JMJD2A-Tudor / H3K4me3 peptide binding; Lysine-specific demethylase 4A (Homo sapiens), O75164; note: % is set by controls: 0 for no effect and ±100 for the full control effect; nearly all actives have a fitted effect of over 50% in size
# HP1b chromo inh – HTS for Inhibitors of HP1-beta Chromodomain Interactions with Methylated Histone Tails | Chromobox protein homolog 1 (Homo sapiens), P83916 | AlphaScreen HP1-beta / biotin-H3K9me3 peptide binding | Potency, µM (top dose mostly 114 µM), for the others: top-dose activity change, negative = inhibition, most hits filed as inhibitors | 390,000 tested, 0.56% active | AID 540317, 2011; note: nearly all actives have a fitted effect of over 70% in size
#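 Compound inhibition of the preformed complex between 50 nM HP1-beta and 50 nM biotinylated H3K9me3 peptide was read by AlphaScreen. Buffer was PBS pH 7.4 with 0.01% Tween-20. Incubations ran 30 min at room temperature, with 10 ug/mL donor/acceptor beads.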
# BAZ2B block – qHTS Assay for Inhibitors of BAZ2B | AlphaScreen BAZ2B-H3K14Ac peptide displacement | AID 504333, 2011 | Bromodomain adjacent to zinc finger domain protein 2B (Homo sapiens), Q9UIF8 | 360,000 tested, 4.4% active | Potency, µM (titrated, usually from 114 µM), inactives show at the top dose activity change, negative = inhibition, hits mostly inhibitors; note: % is set by controls: 0 for no effect and ±100 for the full control effect; nearly all actives have a fitted effect of over 60% in size
# Target sequence (Q9UIF8 whole entry, looked up, the tested form may be a part): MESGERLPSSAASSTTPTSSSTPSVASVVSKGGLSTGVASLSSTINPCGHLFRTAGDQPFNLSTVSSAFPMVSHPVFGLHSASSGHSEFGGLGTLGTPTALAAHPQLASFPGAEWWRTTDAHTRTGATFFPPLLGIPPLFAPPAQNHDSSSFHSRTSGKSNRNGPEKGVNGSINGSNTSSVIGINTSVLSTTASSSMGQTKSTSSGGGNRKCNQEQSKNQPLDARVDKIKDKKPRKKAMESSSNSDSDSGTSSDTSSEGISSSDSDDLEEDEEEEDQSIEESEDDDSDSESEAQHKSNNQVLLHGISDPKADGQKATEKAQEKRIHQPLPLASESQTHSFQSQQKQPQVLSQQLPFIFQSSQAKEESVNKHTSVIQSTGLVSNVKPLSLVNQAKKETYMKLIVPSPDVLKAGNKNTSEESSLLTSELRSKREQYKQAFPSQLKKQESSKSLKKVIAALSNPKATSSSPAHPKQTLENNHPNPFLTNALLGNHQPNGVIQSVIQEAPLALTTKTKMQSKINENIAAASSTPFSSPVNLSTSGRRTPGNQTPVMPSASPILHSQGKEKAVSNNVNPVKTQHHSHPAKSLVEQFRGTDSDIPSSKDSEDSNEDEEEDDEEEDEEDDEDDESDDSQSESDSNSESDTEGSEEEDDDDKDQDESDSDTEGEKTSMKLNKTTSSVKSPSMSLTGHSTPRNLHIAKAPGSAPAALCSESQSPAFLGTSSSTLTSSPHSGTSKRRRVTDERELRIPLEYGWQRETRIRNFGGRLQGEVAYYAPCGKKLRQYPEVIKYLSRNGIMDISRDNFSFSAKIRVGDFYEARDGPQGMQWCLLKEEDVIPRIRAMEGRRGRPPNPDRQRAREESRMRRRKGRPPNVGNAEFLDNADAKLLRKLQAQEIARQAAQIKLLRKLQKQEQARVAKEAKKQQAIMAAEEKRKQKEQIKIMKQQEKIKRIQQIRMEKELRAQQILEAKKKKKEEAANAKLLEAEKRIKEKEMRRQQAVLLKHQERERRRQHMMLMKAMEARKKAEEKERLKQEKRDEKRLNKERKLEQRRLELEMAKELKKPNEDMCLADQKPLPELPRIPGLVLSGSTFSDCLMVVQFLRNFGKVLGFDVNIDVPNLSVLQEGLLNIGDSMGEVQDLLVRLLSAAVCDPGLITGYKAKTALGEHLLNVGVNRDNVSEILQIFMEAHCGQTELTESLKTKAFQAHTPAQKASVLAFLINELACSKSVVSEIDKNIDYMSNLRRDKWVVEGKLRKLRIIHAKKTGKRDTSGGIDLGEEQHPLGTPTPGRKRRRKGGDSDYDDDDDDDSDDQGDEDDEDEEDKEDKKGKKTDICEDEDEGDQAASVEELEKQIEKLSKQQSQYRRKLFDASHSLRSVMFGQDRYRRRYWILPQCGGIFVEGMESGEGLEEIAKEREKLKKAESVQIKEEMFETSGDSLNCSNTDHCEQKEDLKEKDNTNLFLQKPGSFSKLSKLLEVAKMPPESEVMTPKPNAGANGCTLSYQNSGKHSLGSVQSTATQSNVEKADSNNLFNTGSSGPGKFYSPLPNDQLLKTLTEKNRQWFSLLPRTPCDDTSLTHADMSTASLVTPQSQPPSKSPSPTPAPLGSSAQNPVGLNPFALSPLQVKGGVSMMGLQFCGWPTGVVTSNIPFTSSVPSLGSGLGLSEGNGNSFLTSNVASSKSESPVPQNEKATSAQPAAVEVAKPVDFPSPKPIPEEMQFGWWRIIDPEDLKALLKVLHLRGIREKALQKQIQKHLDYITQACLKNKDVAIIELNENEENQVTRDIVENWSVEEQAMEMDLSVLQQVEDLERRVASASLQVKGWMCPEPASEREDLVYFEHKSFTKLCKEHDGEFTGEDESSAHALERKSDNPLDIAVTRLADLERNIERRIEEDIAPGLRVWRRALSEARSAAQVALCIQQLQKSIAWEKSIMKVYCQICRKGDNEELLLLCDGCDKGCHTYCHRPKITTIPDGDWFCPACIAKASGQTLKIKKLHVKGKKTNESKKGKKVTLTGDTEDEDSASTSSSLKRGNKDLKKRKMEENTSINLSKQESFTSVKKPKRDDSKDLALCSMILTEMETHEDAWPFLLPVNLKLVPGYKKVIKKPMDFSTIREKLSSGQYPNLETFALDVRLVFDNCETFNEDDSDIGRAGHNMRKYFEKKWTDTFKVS
#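 Protein-peptide AlphaScreen: BAZ2B 50 nM, b-H3K14Ac 50 nM, 1x PBS pH 7.4 + 0.01% Tween-20. Preincubation 30 min RT; cpd 30 min RT (top 110 uM); beads 20 min RT, light-protected.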
# Numbers without * were called inactive; ? = inconclusive; . = no result given; ! = not confirmed by another sample; [ ] = remark or other dose. Hits are enriched below; roughly 12% of the tested compounds scored in any of these assays. Calls come from the whole dose curve; as a rule, active = well fitted curve in the direction sought with a large enough effect; inconclusive = small, poorly fitted or top-dose-only effect, or another doubt; inactive = no such curve, though single readings can be large; an effect the other way counts as inactive or inconclusive. Potency is the fitted concentration of half-maximal effect.
SMILES,G9a inh,Sfp PPTase inh,JMJD2A Tudor,HP1b chromo inh,BAZ2B block
Cc1ccc(NC(=O)Cn2c(SCc3ccc(F)cc3)nc3cccnc32)cc1F,-26%[59 µM],.,-17%,34%,-2%
COc1cc2nc3c(c([Si](C)(C)C(C)(C)C)c2cc1OC)Cn1c-3cccc1=O,.,79µM*,.,.,.
Cc1cc(=O)[nH]c(NCCO)n1,7%,22%,-17%,-9%,-1%
O=P(O)(O)C(O)(Cc1cccnc1)P(=O)(O)O,18µM*,13%,.,.,.
CCCCCC(=O)Nc1nc(C)c(-c2csc(Nc3cc(OC)ccc3OC)n2)s1,7.1µM*,9%,50µM*,?,28µM*
O=C(c1cc(-c2ccccc2Cl)nc2ccccc12)N1CCN(c2ccccc2O)CC1,56µM*,.,-32%,-6%,-35%
COC(=O)C1=C(C)N(Cc2ccccc2)C2=C(C(C)=O)C[C@@](O)(C(=O)OC)C(=O)N2C1c1ccccc1 (some centres not stated),.,-6%,.,.,.
CC(C)(C)c1ccc(C(=S)N2CCN(c3ccccc3)CC2)cc1,20µM*,50µM*,-36%,?,-34%
O=S(=O)(c1ccc(-c2n[nH]c(=S)o2)cc1)N1CCCCC1,11µM*,-44%,-17%,?,?
COC(=O)c1ccc(O)c(Sc2cc(C(=O)OC)ccc2O)c1,10µM*,?,-3%,41%,8%
CSc1nc2ncc(C(=O)O)c(N)n2n1,-2%,4%,-10%,24%,-16%
COc1cc2c(cc1OC)C(COc1cccc(C(F)(F)F)c1)NCC2 (configuration not stated),4%[59 µM],6%,-25%,9%,-1%
COc1ccc(/C=C2\COc3ccccc3C2=O)cc1OC,-10%[59 µM],-20%,50µM*,-3%,-3%
O=C(Nc1nnc(S(=O)(=O)N2CCCC2)s1)c1ccccc1Br,?,9%,?,52%,7.1µM*!
CCc1c(C)sc(NC(=O)c2cc(C3CC3)on2)c1C#N,45µM*,0%,0%,-1%,10%
CCOC(=O)C1=C2NC(=O)c3ccccc3N2C(=O)C1,7.9µM*,-22%,?,?,-28%
Cc1ccc(CNC(=O)c2ccc(N3CCC4(CC3)CC(c3ccccc3)=NO4)c([N+](=O)[O-])c2)cc1,71µM*,9%,-35%,?,-31%
COC(=O)Nc1ccc(S(=O)(=O)NCc2ccccn2)cc1,14%,1%,5.6µM*,-6%,-12%
COc1ccc(NC(=O)CCNS(=O)(=O)c2ccc3c(c2)CC(C)N3C(C)=O)cc1 (configuration not stated),59%[59 µM],15%,-13%,41%,-8%
CCCCc1ccc(-c2nc(N)n[nH]2)cc1,0%,11%,-13%,24%,-3%
Cc1cccc(NC(=S)N2CCN(S(=O)(=O)c3cccc(F)c3)CC2)c1,2%,11%,-11%,6%,-39%
O=C1CCN(C(=O)c2ccc(Cl)cc2)N1,13µM*,?,89µM*,9%,56µM*
Cc1ccc(C(=O)NNC(=O)c2ccc(NC(=O)C(C)(C)C)cc2)cc1,20%,22%,-3%,32%,3%
Cc1ccccc1-c1cc(C(=O)Nc2sc(C)c(C)c2C(N)=O)c2ccccc2n1,?,50µM*,?,?,?
O=C(O)C(Cc1ccc2c(c1)oc1ccccc12)NCP(=O)(O)O (configuration not stated),.,-20%,.,.,.
SMILES,G9a inh,Sfp PPTase inh,JMJD2A Tudor,HP1b chromo inh,BAZ2B block
CCc1ccccc1NC(=O)c1cc2sccc2n1C,?,-5%,?,0%,0%
Cc1nc(NC(=O)C(Cl)Cl)sc1C(=O)N(C)C,?,-25%,79µM*,10%,?
Cc1ccc(S(=O)(=O)Cc2ccc(C(=O)N3CCN(c4cc(C)ccc4C)CC3)o2)cc1,-30%,5%,?,0%,56µM*
O=Cc1ccc(OC(=O)c2cccnc2)cc1,17%[59 µM],-6%,-7%,45%,-4%
N#Cc1ccc(C(=O)N(Cc2ccco2)Cc2cccs2)cc1,.,.,-28%[57.1 µM],10%[57 µM],.
CN(C)C(=O)c1ccc(-c2cc(-n3ccnc3)ncn2)cc1,-17%[0.501 µM],-26%,.,.,.
CC1CCc2c(sc3ncnc(NCCN4CCOCC4)c23)C1 (configuration not stated),-1%[12.7 µM],-11%,-19%,31%,-2%
O=C(NCc1ccccc1Cl)c1ccc(CSCc2ccccc2Cl)o1,12%[59 µM],.,-1%,21%,7%
N#Cc1ccc(NC(=O)CSc2nc3[nH]c(=O)cc(O)c3s2)cc1,?,.,?,24%,-10%
O=[N+]([O-])c1ccc2nc(SCc3cn4ccccc4n3)[nH]c2c1,10µM*,11%,-19%,18%,2%
O=C(c1cccnc1)N1CCN(CCCc2ccccc2)CC1,?,?,5µM*,56µM*,.
CCOC(=O)Cc1csc(NC(=O)c2sc3nc4cc(C)ccc4cc3c2N)n1,71µM*,?,40µM*,3%,13%
O=C(CCN1CCN(C(c2ccccc2)c2ccccc2)CC1)N/N=C/c1ccc(O)cc1O,?,5%,63µM*,-32%,?
N#CC1(C#N)C2=C(CCCC2)NC(c2ccccc2)C1(C#N)C#N (configuration not stated),18µM*,-6%,.,.,50µM*
CCS(=O)(=O)C1=NN2C(=N)/C(=C\c3ccc(OC(=O)c4ccco4)c(OC)c3)C(=O)N=C2S1,32µM*,-10%,?,14%,-39%
CC(=O)c1ccc(N=Nc2ccc(N(C)C)cc2)cc1,-51%,-3%,-31%,-19%,1.1µM*
CCOc1ccccc1CNC(=O)c1cc(-c2ccc(C)c(C)c2)nc2ccccc12,0%[59 µM],.,-8%,43%,5%
COc1ccccc1NC1=C(Cl)C(=O)N(C2CCCCC2)C1=O,45µM*,-15%,?,-14%,?
CCCn1c(=O)c2sccc2n2c(CCCC(=O)NCCOC)nnc12,-5%[59 µM],.,-9%,21%,-11%
COc1ccc(C2=NOC(C(=O)Nc3ccc4c(c3)OCCO4)C2)c(OC)c1 (configuration not stated),-42%,5%,-18%,27%,14%
COC(=O)c1sc(NC(=S)NC(=O)c2cc(OC)c(OC)c(OC)c2)nc1C,71µM*,-17%,-7%,9%,-8%
Cc1cc2ccccc2nc1SCC(=O)NC1CCCCC1,.,2%,-2%,48%,?
CCN(CC)Cc1c(O)ccc2occ(C(=O)c3ccccc3)c12,-8%,9%,-14%,48%,-25%
